Results taken from PubChem BioAssay (NCATS).
Inconclusive results are not listed. A call without a number means that no potency is given here. Activity calls are given as the source filed them. Calls follow the shape of the dose curve; as a rule, active = well fitted curve in the direction sought with a large enough effect; inconclusive = small, poorly fitted or top-dose-only effect, or another doubt; inactive = no such curve, though single readings can be large; an effect the other way counts as inactive or inconclusive.

Columns and labels:
[1] = qHTS to identify inhibitors of the type 1 interferon - major histocompatibility complex class I in skeletal muscle: primary screen against the NCATS LOPAC collection (AID 1347405); settings: iHSKM muscle cells, IFN-b-induced MHC-I HiBiT luminescence, 24 h; series mostly up to 45.9 µM;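 also: lytic HiBiT luminescence reporting HLA-B protein level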; also: potency is read from the fitted curve at half-maximal effect
Outline: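 CRISPR-engineered immortalized human myoblasts (C25cl48) with HiBiT fused to endogenous HLA-B*08:01, stimulated with 4 ng/ml IFN-beta. LOPAC compounds tested as a 7-point 1:4.3 titration (top 46 uM final), 24 h at 37 C; lytic HiBiT luminescence read.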

[2] = qHTS for inhibitors of adenylyl cyclases using a fission yeast platform: a pilot screen against the NCATS LOPAC library (AID 1347410); settings: S. pombe CHP2027, fbp1-GFP fluorescence, 18 h, yeast expressing mammalian AC9 and human GNAS; series mostly up to 57.5 µM
Outline: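 S. pombe CHP2027 (AC9-GNAS-PDE4D2) carrying a PKA-repressed fbp1-GFP reporter was exposed to LOPAC compounds (final up to 57 µM) for 18 h at 30C in the dark, in EMM with histidine, lysine and uracil; GFP gain-of-signal read by laser scanning cytometry.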

[3] = Validation qHTS assay for inhibitors of Activation Induced Cytidine Deaminase (AID): UDG Counterscreen signal (AID 1347427); settings: biochemical UDG counterscreen, fluorescence signal; series mostly up to 115 µM; also: potency is read from the fitted curve at half-maximal effect
Outline: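 Counterscreen read of UDG activity (2 U/mL, 4/3x) in the FRET deamination format with AID (1 uM, 4/3x), DJC20/DJC23 substrates (250 nM, 4x), 4 h at room temperature. NaOH stop, fluorescence at 560 ex/665 em.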

[4] = target: Single-stranded DNA cytosine deaminase (Homo sapiens) (UniProt Q9GZX7); assay: Validation qHTS assay for inhibitors of Activation Induced Cytidine Deaminase (AID): AID signal (AID 1347429); settings: Recombinant AID, FRET ssDNA deamination with UDG, fluorescence; series mostly up to 115 µM; also: potency is read from the fitted curve at half-maximal effect
Outline: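 FRET deamination assay: 1 uM AID (4/3x stock) with UDG, compound up to 114 uM, then 250 nM DJC20/DJC23 substrate (4x stock) for 4 hr at room temperature. NaOH added, 30 min; fluorescence read 540/590 nm.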

[5] = Primary qHTS for inhibitors of La Crosse Virus (LACV) - induced cell death in SH-SY5Y cells (AID 1508616); settings: SH-SY5Y LACV cytopathicity rescue, ATP luminescence, 6 d; series mostly up to 9.63 µM;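 also: top concentration of the series differs between compounds; higher means more rescue of cells from virus-induced death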
Outline: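 SH-SY5Y cells (6000/well) plated 24 h, then given compounds by pin transfer and LACV at 0.01 MOI for 6 days at 37C. Viability measured by ATPLite luminescence, normalized to infected DMSO and uninfected DMSO.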

Chain of Single-stranded DNA cytosine deaminase (Homo sapiens) (Q9GZX7 whole entry, looked up): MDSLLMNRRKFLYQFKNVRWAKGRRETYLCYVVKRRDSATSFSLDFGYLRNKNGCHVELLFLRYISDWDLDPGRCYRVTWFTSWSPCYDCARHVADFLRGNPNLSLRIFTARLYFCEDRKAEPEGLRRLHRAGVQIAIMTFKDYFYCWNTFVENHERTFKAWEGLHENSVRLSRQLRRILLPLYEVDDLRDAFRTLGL

| Compound | Potency [1] | outcome [2] | Potency [3] | Potency [4] | Potency [5] |
| --- | --- | --- | --- | --- | --- |
| c1ccc(C(NCCNC(c2ccccc2)c2ccccc2)c2ccccc2)cc1 | inactive | inactive | inactive | inactive | inactive |
| NCCCCN=C(N)N | inactive | inactive | inactive | inactive | inactive |
| COc1cc(/C=C(\C#N)C(=O)c2ccc(O)c(O)c2)cc(I)c1O | inactive | inactive | inactive | inactive | inactive |
| COc1cc(C(O)C(=O)O)ccc1O (stereo unspecified) | inactive | inactive | inactive | inactive | inactive |
| CC(N)(Cc1ccc(O)cc1)C(=O)O (stereo unspecified) | inactive | inactive | inactive | inactive | inactive |
| O=C1C2C=CC=CC2=NC(=S)N1CCN1CCC(=C(c2ccc(F)cc2)c2ccc(F)cc2)CC1 (stereo unspecified) | inactive | inactive | inactive | inactive | inactive |
| CCCn1c(=O)c2c(ncn2C)n(CCC)c1=O | inactive | inactive | inactive | inactive | inactive |
| O=C(O)c1ccccc1Nc1cccc(OCc2ccc3ccccc3n2)c1 | inactive | inactive | inactive | inactive | inactive |
| Oc1ccc(/C=C/c2ccc(/C=C/c3ccc(O)cc3)c(Br)c2)cc1 | inactive | inactive | inactive | inactive | inactive |
| [N-]=[N+]=Nc1ccc(C(=O)CSC[C@H](NC(=O)CC[C@H](N)C(=O)O)C(=O)NCC(=O)O)cc1 | inactive | inactive | inactive | – | inactive |
| NC(=O)CC[C@H](N)C(=O)O | inactive | inactive | inactive | inactive | inactive |
| Cc1cccc(C)c1OCC(N)C(C)C (stereo unspecified) | inactive | inactive | inactive | inactive | inactive |
| NCCS(=O)O | inactive | inactive | inactive | inactive | inactive |
| N[C@@H](CCCC(=O)O)C(=O)O | inactive | inactive | inactive | inactive | inactive |
| CCCCOc1cc(CC2CNC(=O)N2)ccc1OC (stereo unspecified) | inactive | inactive | inactive | inactive | inactive |
| CCCCCCCCCCCCCCSCC(=O)O | inactive | inactive | inactive | – | inactive |
| CC[N+](CC)(CC)CC(=O)Nc1c(C)cccc1C | inactive | inactive | inactive | inactive | inactive |
| CSC(N)=NCCC[C@H](N)C(=O)O | inactive | inactive | inactive | inactive | inactive |
| c1ccc(C(NCc2cccnc2)(c2ccccc2)c2ccccc2)cc1 | inactive | inactive | inactive | inactive | inactive |
| NC(=O)c1cc[n+](CC2=C(C(=O)O)N3C(=O)[C@@H](NC(=O)[C@@H](c4ccccc4)S(=O)(=O)[O-])[C@H]3SC2)cc1 | inactive | inactive | inactive | inactive | inactive |
| O=c1[nH]ccc2c(O)cccc12 | inactive | inactive | inactive | inactive | inactive |
| Cn1c(=O)c2c(nc(/C=C/c3cccc(Cl)c3)n2C)n(C)c1=O | inactive | inactive | inactive | inactive | inactive |
| NC1(C(=O)O)CCCCC1 | inactive | inactive | inactive | inactive | inactive |
| NC(=O)c1ccccc1 | inactive | inactive | inactive | inactive | inactive |
| CCCCCCCCCCC/C=C\C(C)(C)/C=C\CCCC(=O)O | inactive | inactive | inactive | – | inactive |
| COc1cc(CNC(=O)CCCCCCC(C)C)ccc1O | inactive | inactive | inactive | inactive | inactive |

| Compound | Potency [1] | outcome [2] | Potency [3] | Potency [4] | Potency [5] |
| --- | --- | --- | --- | --- | --- |
| CCCCCC[C@@H]([C@@H](C)O)n1cnc2c(N)ncnc21 | inactive | inactive | inactive | inactive | inactive |
| COc1ccccc1N1CCN(CCCCNC(=O)c2ccc3ccccc3c2)CC1 | inactive | inactive | inactive | inactive | inactive |
| NOCC(=O)O | inactive | inactive | inactive | inactive | inactive |
| O=C(O)C1CN(CCCP(=O)(O)O)CCN1 (stereo unspecified) | inactive | inactive | inactive | inactive | inactive |
| CC(C)(C)NCC(O)COc1cccc2[nH]c(=O)[nH]c12 (stereo unspecified) | inactive | inactive | inactive | inactive | inactive |
| c1ccc2c(c1)CCC[C@H]2Nc1nc2ccccc2[nH]1 | inactive | inactive | inactive | inactive | inactive |
| O=C(O)c1cc(=O)cc(C(=O)O)[nH]1 | inactive | inactive | inactive | inactive | inactive |
| Nc1ccc(-c2nc3ccc(-c4nc5ccc(N)cc5[nH]4)cc3[nH]2)cc1 | inactive | inactive | – | inactive | – |
| Oc1ccc(Cn2cc[nH]c2=S)cc1 | inactive | inactive | inactive | inactive | inactive |
| NC(N)=N[C@@H](CCC(=O)O)C(=O)O | inactive | inactive | inactive | inactive | inactive |
| O=C(O)C1=CCNCC1 | inactive | – | inactive | inactive | inactive |
| CC(N)=NCCCC[C@@H](N)C(=O)O | – | inactive | inactive | inactive | inactive |
| C[C@](Cc1ccc(O)c(O)c1)(NN)C(=O)O | inactive | – | inactive | inactive | – |
| CC(=O)O[C@H]1CC2(C)[C@@H](C[C@@H](O)[C@H]3[C@@]4(C)CC[C@@H](O)[C@@H](C)[C@@H]4CC[C@@]32C)C1=C(CCC=C(C)C)C(=O)O (stereo partly specified) | inactive | – | inactive | inactive | inactive |
| C=C1C[C@@]23CC[C@H]4[C@@](C)(CCC[C@@]4(C)C(=O)O)[C@@H]2CC[C@]1(O)C3 | inactive | – | inactive | inactive | inactive |
| COc1cc(C(O)CO)ccc1O (stereo unspecified) | inactive | – | inactive | inactive | inactive |
| CC[n+]1c(/C=C/C=C2/N(C)c3ccccc3C2(C)C)sc2ccccc21 | – | inactive | inactive | – | – |
| NCCCNCCCCNCCCN | inactive | – | inactive | inactive | inactive |
| COCc1nc2c([nH]1)c(=O)n(C)c(=O)n2CC(C)C | inactive | – | inactive | inactive | inactive |
| Cc1ccc([N+](=O)[O-])cc1S(=O)(=O)N(C)C | inactive | – | inactive | inactive | inactive |
| C=C1C(=O)O[C@@H]2[C@H]3O[C@]3(C)CCC=C(C)CC[C@@H]12 | 14.1 µM (active) | – | inactive | inactive | inactive |
| O=C1Cc2c([nH]c3ccc(Br)cc23)-c2ccccc2N1 | – | inactive | inactive | inactive | – |
| CCCn1c(=O)c2[nH]c(C3CCCC3)nc2n(CCC)c1=O | – | inactive | inactive | inactive | – |
| N#Cc1cc([N+](=O)[O-])c2sc(C(N)=O)[n+]([O-])c2c1 | – | inactive | inactive | inactive | – |
| Nc1nc2c(cnn2CCc2ccccc2)c2nc(-c3ccco3)nn12 | inactive | – | inactive | inactive | inactive |
| CCCCCCC/C=C\CCCCCCCCC(=O)O | inactive | – | inactive | 70.8 µM (active) | inactive |

| Compound | Potency [1] | outcome [2] | Potency [3] | Potency [4] | Potency [5] |
| --- | --- | --- | --- | --- | --- |
| Nc1ncnc2c1ncn2C1CCCC1 | inactive | – | inactive | inactive | inactive |
| COc1ccc(CCN(C)CCc2ccc(OC)c(OC)c2)cc1OC | inactive | – | inactive | inactive | inactive |
| CC(=O)N[C@@H](Cc1c[nH]c2ccccc12)C(=O)OCc1cc(C(F)(F)F)cc(C(F)(F)F)c1 | inactive | – | inactive | inactive | inactive |
| CN1CCc2cc(Cl)c(O)cc2[C@@H](c2ccccc2)C1 | inactive | – | inactive | inactive | inactive |
| Nc1ccc(CCNc2ncnc3c2ncn3C2OC(CO)C(O)C2O)cc1 (stereo unspecified) | inactive | – | inactive | inactive | inactive |
| CCN(CC)CCCCCCCCOC(=O)c1cc(OC)c(OC)c(OC)c1 | – | inactive | inactive | inactive | – |
| C#CC(N)CCC(=O)O (stereo unspecified) | inactive | – | inactive | inactive | inactive |
| C[C@H]1CC2C3CCC4=CC(=O)C=C[C@]4(C)[C@@]3(Cl)[C@@H](O)C[C@]2(C)[C@@]1(O)C(=O)CO (stereo partly specified) | inactive | – | inactive | inactive | inactive |
| NCCC1CCCC(CCN)N1 (stereo unspecified) | inactive | – | inactive | inactive | inactive |
| O=[N+]([O-])c1cccc2cn[nH]c12 | inactive | – | inactive | inactive | inactive |
| CNc1cc(NS(=O)(=O)c2ccc(N)cc2)nc(NC)n1 | inactive | – | inactive | inactive | inactive |
| CC(C)[C@@H]1CC[C@@H](C)C[C@@H]1P(=O)(c1ccccc1)c1ccccc1 | inactive | – | inactive | inactive | inactive |
| Nc1ccc(-c2ccc3ccccc3n2)cc1 | inactive | inactive | – | inactive | inactive |
| O=C(O)C1=CC(=C(c2ccc(O)c(C(=O)O)c2)c2ccc(O)c(C(=O)O)c2)C=CC1=O | – | inactive | 89.1 µM (active) | – | – |
| O=c1cc(-c2ccccc2F)[nH]c2cc3c(cc12)OCO3 | – | inactive | inactive | inactive | – |
| CN1CCCC1CCOC(C)(c1ccccc1)c1ccc(Cl)cc1 (stereo unspecified) | inactive | – | inactive | inactive | – |
| CCN(CC)CCOC(=O)c1cc(Cl)c(N)cc1OC | inactive | – | inactive | inactive | inactive |
| Oc1cc(O)c2c(c1)O[C@H](c1ccc(O)c(O)c1)[C@@H](O)C2 | inactive | – | inactive | inactive | inactive |
| O[Si](CCCN1CCCCC1)(c1ccc(F)cc1)C1CCCCC1 (stereo unspecified) | inactive | – | inactive | inactive | – |
| Nc1ccc(N2C(=O)c3ccccc3C2=O)c(Cl)c1 | inactive | – | inactive | inactive | inactive |
| NC(Cc1cccc(-c2ccccc2CP(=O)(O)O)c1)C(=O)O (stereo unspecified) | inactive | – | inactive | inactive | inactive |
| CNc1ncnc2c1ncn2[C@H]1C[C@H](OP(=O)(O)O)[C@@H](COP(=O)(O)O)O1 | – | inactive | inactive | inactive | inactive |
| O=c1onc2n1-c1cc(Br)ccc1OC2 | – | inactive | inactive | inactive | inactive |
| O=S(=O)(c1cccc2c(Cl)cccc12)N1CCCNCC1 | – | inactive | inactive | inactive | inactive |
| C=CCNc1ncnc2ccc(Br)cc12 | – | inactive | inactive | inactive | inactive |
| CCc1ccc2c(-c3cccc(Cl)c3)nc(=O)n(CC)c2n1 | – | inactive | inactive | inactive | inactive |
